Records with an inconclusive call do not appear. Where a call stands in place of a potency, no number is given. Unmarked numbers belong to inactive results. Active and inactive are the calls of the source. Calls follow the shape of the dose curve; as a rule, active = well fitted cell-killing curve with a large enough effect; inconclusive = small, poorly fitted or top-dose-only effect, or another doubt; inactive = flat fitted curve, though single readings scatter.
Test: Vero cells viability counterscreen for qRT-PCR qHTS assay of selected Zika virus inhibitors
Conditions: CellTiter-Glo ATP luminescence, 24 h; series mostly up to 41.8 µM
Excerpt: Assay Submitters (PI): Avindra Nath, Ph.D., National Institute of Neurological Disorders and Stroke (NINDS), Bethesda, MD Radhakrishnan Padmanabhan, Ph.D., Georgetown University (GU), Washington D.C. Zika Virus causes congenital defects, including microcephaly and is associated with Guillain-Barre syndrome, eningoencephalitis and myelitis in infected adult. […] Using a target-based approach, we hope to establish a screening paradigm to uncover novel, cell-active NS2B-NS3 protease (Zika Virus) specific inhibitors from NCATS' collection of small molecules using qHTS. […] Four assay panel was created to identify potential Zika Virus inhibitors. Namely, (1) GU unlinked NS2B-NS3 AMC tagged protease qHTS, (2) GU unlinked NS2B-NS3 Rhodamine tagged protease qHTS, (3) NINDS linked NS2B-NS3 AMC tagged protease qHTS, (4) NINDS linked NS2B-NS3 Rhodamine tagged protease qHTS. Inhibitors of the Zika virus primary screens are confirmed using qRT-PCR secondary assays, mCherry orthogonal assay, and Vero cells viability counterscreen. Cytotoxic compounds identified in the Vero cell viability counterscreen were excluded from the list of potential Zika virus inhibitors. Early Translation Branch (ETB) National Center for Advancing Translational Sciences (NCATS), Rockville, MD National Institute of Health (NIH), Bethesda, Maryland
Vero Cell Viability Assay: Vero cell cytotoxicity was determined using a luminescent readout with CellTiter Glo reagent (Promega, Madison, WI), which is based on measuring the ATP content within cells. Briefly, 4 uL of Vero cells at 2.5 x 10^5 cells/mL in DMEM containing 4% FBS were dispensed into 1536-well solid bottom tissue treated white plate using a Multidrop Combi dispenser (Thermo Scientific). Plates were incubated at 37 degrees C, 95% humidity, and 5% CO2 overnight to allow for cell attachment. Compounds were dissolved in DMSO at different concentrations and transferred via pintool (Wako Automation), for a final concentration of 57 uM - 0.029 uM. Plates were again incubated for 24 hours, followed by a 2 uL addition of CellTiter Glo. Finally, plates were incubated for 30 minutes at 37 degrees C and 5% CO2 before being read on a ViewLux (Perkin Elmer) for luminescence.

| SMILES | Potency | activity change, negative = cytotoxicity |
| --- | --- | --- |
| O=C(O)c1ccc(S(=O)(=O)N(Cc2ccc(OC(F)(F)F)cc2)c2ncc(C(F)(F)F)cc2Cl)cc1 | inactive |  |
| Oc1cc2ccccc2c2ccccc12 | 11.2 µM (active) |  |
| O=C(O)c1ccc(CCCc2ccc(OCCc3ccc(F)cc3)cc2)o1 | inactive |  |
| O=C(O)c1cccc(-c2ccc(-c3cn(C(=O)N4CCCCC4Cc4ccccc4)nn3)cc2)c1 (stereo not given) | inactive |  |
| CC(=O)Nc1ccc([C@H](C)C(=O)Nc2ncc(C(C)C)s2)cc1 | 2.82 µM (active) |  |
| CC(=O)O[C@@H]1C[C@]2(C)[C@@]3(CCC4[C@@]5(C)CC[C@H](O[C@@H]6O[C@H](C(=O)O)[C@@H](O)[C@H](O[C@@H]7O[C@H](CO)[C@H](O)[C@H](O)[C@H]7O[C@@H]7O[C@@H](C)[C@H](O)[C@@H](O)[C@H]7O[C@@H]7OC[C@](O)(CO)[C@H]7O)[C@H]6O[C@@H]6O[C@H](CO)[C@H](O)[C@H](O)[C@H]6O)C(C)(C)C5CC[C@]42C)O[C@@H](O)[C@]12C3CC(C)(C)[C@@H](OC(=O)/C=C/c1ccc(O)c(O)c1)[C@@H]2OC(=O)/C=C/c1ccccc1 (stereo not given in full) |  | 2.61% [at 7.93 µM] |
| O=C(O)Cc1cc(I)c(Oc2ccc(O)c(I)c2)c(I)c1 | inactive |  |
| O=C(Nc1ccc(Oc2ccc(Cl)cc2)c(Cl)c1)c1cc(I)cc(I)c1O | inactive |  |
| N#CC(c1ccc(Cl)cc1)c1c(Cl)cc(-n2ncc(=O)[nH]c2=O)cc1Cl (stereo not given) | inactive |  |
| Cc1ccn(-c2ccc(-c3ncco3)cc2)c(=O)c1-c1ccc2nc(N)ncc2c1 | inactive |  |
| O=C(O)c1c(Sc2ccccc2)c2cc(Cl)ccc2n1Cc1ccc(Cl)cc1 | inactive |  |
| O=C(O)c1ccc(O)c2ncc(N3CCCN(CCc4cccc5ccccc45)CC3)cc12 | inactive |  |
| CC(Oc1ccccc1)C(=O)Nc1ccc(C(=O)OCc2cc(=O)n3nc(C4CC4)sc3n2)cc1 (stereo not given) | inactive |  |
| CC(C)c1cccc2c(-c3ccccc3)cc(-c3ccc(-c4ccc(C(=O)O)cc4)[nH]3)nc12 | 25.1 µM (active) |  |
| O=C1NC(=O)/C(=C/c2cccc(C(F)(F)F)c2)S1 | inactive |  |
| CC[C@H](C)[C@H]1O[C@]2(CC[C@@H]1C)C[C@@H]1C[C@@H](C/C=C(\C)[C@@H](O[C@H]3C[C@H](OC)[C@@H](O[C@H]4C[C@H](OC)[C@@H](O)[C@H](C)O4)[C@H](C)O3)[C@@H](C)/C=C/C=C3\CO[C@@H]4[C@H](O)C(C)=C[C@@H](C(=O)O1)[C@]34O)O2 | 11.2 µM (active) |  |
| O=C(O)Cn1nnc(-c2cc(N3CCC(Oc4cc(F)ccc4Br)CC3)no2)n1 | inactive |  |
| C=C1c2cccc(O)c2C(O)=C2C(=O)[C@]3(O)C(O)=C(C(N)=O)C(=O)[C@@H](N(C)C)[C@@H]3[C@@H](O)[C@H]12 | inactive |  |
| CN(C)[C@@H]1C(=O)C(C(N)=O)=C(O)[C@@]2(O)C(=O)C3=C(O)c4c(O)ccc(Cl)c4[C@@H](O)[C@H]3C[C@@H]12 | inactive |  |
| COc1ccc(-c2ccccc2)cc1NS(=O)(=O)c1cc(Cl)cc(Cl)c1O | inactive |  |

| SMILES | Potency | activity change, negative = cytotoxicity |
| --- | --- | --- |
| CO[C@H]1C[C@@H](O[C@@H]2/C(C)=C/C[C@@H]3C[C@@H](C[C@]4(CC[C@H](C)[C@@H](C5CCCCC5)O4)O3)OC(=O)[C@@H]3C=C(C)/C(=N/O)[C@H]4OC/C(=C\C=C\[C@@H]2C)[C@]43O)O[C@@H](C)[C@H]1O | 25.1 µM (active) |  |
| CC1(C)CCC(CN2CCN(c3ccc(C(=O)NS(=O)(=O)c4ccc(NCC5CCOCC5)c([N+](=O)[O-])c4)c(Oc4cnc5[nH]ccc5c4)c3)CC2)=C(c2ccc(Cl)cc2)C1 | 3.16 µM (active) |  |
| COc1cc2c(c(O)c1OC/C=C(\C)CC/C=C(/C)CCC=C(C)C)CN(C(CCC(=O)O)C(=O)O)C2=O (stereo not given) | inactive |  |
| N#CC(c1ccnc(OCc2ccc(CN3CCOCC3)cc2)n1)c1nc2ccccc2s1 (stereo not given) | inactive |  |
| COc1cc(C(=O)NS(=O)(=O)c2ccccc2C)ccc1Cc1cn(C)c2ccc(NC(=O)OC3CCCC3)cc12 | inactive |  |
| CCCCCc1ccc(/C=C/C(=O)Nc2cc(Cl)ccc2C(=O)O)cc1 | inactive |  |
| Cc1ccc2nc(NS(=O)(=O)c3ccc(Cl)cc3)c(Nc3ccc(C(=O)O)cc3)nc2c1 | inactive |  |
| CC1(C)CCC(C)(C)c2cc3c(cc21)Sc1ccccc1N=C3c1ccc(C(=O)O)cc1 | inactive |  |
| O=C(Nc1ccc([N+](=O)[O-])cc1Cl)c1cc(Cl)ccc1O | inactive |  |
| Oc1c(Cl)cc(Cl)c(Cl)c1Cc1c(O)c(Cl)cc(Cl)c1Cl | 35.5 µM (active) |  |
| Cc1ccc2c(=O)c3ccccc3n(CCCN)c2c1C | inactive |  |
| N#CC1C(=O)Nc2scc(-c3ccc(-c4ccccc4O)cc3)c2C1=O (stereo not given) | inactive |  |
| COc1cc(C)c(C(=O)OC2C(C)OC(OC3CCC(C)C4C3C=C(C)C3/C(C)=C\CC/C(C)=C/C5(C)C=C(C(=O)O)C(C)CC56OC(=O)/C(=C(\O)C34C)C6=O)C(O)C2O)c(OC)c1 (stereo not given) |  | 3.72% [at 10.4 µM] |
| N#CC1(c2cccc(C(=O)Nc3cc(Oc4ccc5nc(NC(=O)C6CC6)sc5n4)ccc3F)c2Cl)CC1 | inactive |  |
| CN(CC(=O)N(Cc1ccc(C2CCCCC2)cc1)c1ccc(C(=O)O)cc1)S(=O)(=O)c1c(F)c(F)c(F)c(F)c1F | 7.94 µM (active) |  |
| O=C(c1cc(O)c(O)c([N+](=O)[O-])c1)c1ccccc1F | inactive |  |
| O=S(=O)(O)c1ccc2cc(N=Nc3cc(S(=O)(=O)O)c4cccnc4c3O)ccc2c1 | inactive |  |
| O=C(O)Cc1cccc(OCCCN(Cc2cccc(C(F)(F)F)c2Cl)CC(c2ccccc2)c2ccccc2)c1 | inactive |  |
| CCOc1c2c(c(OCC)c3ccccc13)C(=O)N(c1ccc(CC(=O)NS(=O)(=O)c3ccccc3)cc1)C2 | inactive |  |
| CC(C)(C)Sc1c(CC(C)(C)C(=O)O)n(Cc2ccc(Cl)cc2)c2ccc(OCc3ccc4ccccc4n3)cc12 | inactive |  |
